Shown are actives, neighbours in structure and some others; about 10% of the full set was active somewhere.
FLuc inh-1: blocks purified firefly luciferase enzyme activity; purified P. pyralis luciferase, luminescence, biochemical; P08659; 76,000 tested, 2.5% active; Potency, µM (doses to about 115 µM), actives largely listed as inhibitors; AID 1347043; further: on the % scale 0 is the no-effect control and ±100 the full control effect; nearly all actives have a fitted effect of over 65% in size
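Inhibitors were tested against purified firefly luciferase in a biochemical, low-substrate format (both substrates at 10uM) and luminescence measured with a CCD imager.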
GPT2 inh: inhibitors of human GPT2 alanine aminotransferase; Recombinant GPT2, coupled pyruvate oxidase/HRP Amplex Red fluorescence; Potency, µM (doses to about 57.7 µM), inactives show at the highest dose activity change, negative = inhibition, usual class: inhibitors; 100,000 tested, 0.25% active; AID 1671188; further: on the % scale 0 is the no-effect control and ±100 the full control effect; nearly all actives have a fitted effect of over 60% in size
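Recombinant GPT2 (10ng/uL) with 250uM a-KG and 2mM L-alanine, 30 min at room temperature, in HEPES pH 7.5 buffer. Pyruvate detected by pyruvate oxidase/HRP/Amplex Red fluorescence after 30 min in the dark; AOA (50uM) as positive control.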
NIH3T3 tox: kills NIH 3T3 cells | NIH 3T3 viability, CellTiter-Glo ATP luminescence, 48-72 h | 94,000 tested, 4.3% active | Potency, µM (titrated, usually from 96.7 µM), inactives show at the highest dose activity change, negative = cytotoxicity, hits mostly inhibitors; further: on the % scale 0 is the no-effect control and ±100 the full control effect; nearly all actives have a fitted effect of over 55% in size
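ATP-dependent luminescence (CellTiter-Glo) served as the viability signal for NIH 3T3 cells treated with compound for 48 or 72 hr at 37 °C.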
HEK293 tox: HEK 293 cell cytotoxicity; Potency, µM (series often up to 115 µM), without a hit: top-dose activity change, negative = cytotoxicity, most hits filed as inhibitors; AID 1345083; HEK 293 viability, ATP luminescence (CellTiter-Glo), 48-72 h; 94,000 tested, 6.6% active; further: on the % scale 0 is the no-effect control and ±100 the full control effect; nearly all actives have a fitted effect of over 60% in size
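HEK 293 seeded at 250 cells/well receive compound via pintool. After 48 or 72 hr at 37 degree Celsius, 5% CO2 and 95% humidity, CellTiter-Glo is dispensed and luminescence read following 10 min at room temperature.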
hNpr1 antagonist: antagonists of human natriuretic peptide receptor Npr1; 76,000 tested, 1.6% active; Potency, µM (titrated, usually from 46.3 µM), inactives show at the highest dose activity change, negative = inhibition, most hits filed as inhibitors; HEK293 hNpr1 GloSensor cGMP, ANP-stimulated luminescence; AID 1347048; P16066; calls by dose curve; further: on the % scale 0 is the no-effect control and ±100 the full control effect; nearly all actives have a fitted effect of over 60% in size
Target sequence (P16066 whole entry, looked up): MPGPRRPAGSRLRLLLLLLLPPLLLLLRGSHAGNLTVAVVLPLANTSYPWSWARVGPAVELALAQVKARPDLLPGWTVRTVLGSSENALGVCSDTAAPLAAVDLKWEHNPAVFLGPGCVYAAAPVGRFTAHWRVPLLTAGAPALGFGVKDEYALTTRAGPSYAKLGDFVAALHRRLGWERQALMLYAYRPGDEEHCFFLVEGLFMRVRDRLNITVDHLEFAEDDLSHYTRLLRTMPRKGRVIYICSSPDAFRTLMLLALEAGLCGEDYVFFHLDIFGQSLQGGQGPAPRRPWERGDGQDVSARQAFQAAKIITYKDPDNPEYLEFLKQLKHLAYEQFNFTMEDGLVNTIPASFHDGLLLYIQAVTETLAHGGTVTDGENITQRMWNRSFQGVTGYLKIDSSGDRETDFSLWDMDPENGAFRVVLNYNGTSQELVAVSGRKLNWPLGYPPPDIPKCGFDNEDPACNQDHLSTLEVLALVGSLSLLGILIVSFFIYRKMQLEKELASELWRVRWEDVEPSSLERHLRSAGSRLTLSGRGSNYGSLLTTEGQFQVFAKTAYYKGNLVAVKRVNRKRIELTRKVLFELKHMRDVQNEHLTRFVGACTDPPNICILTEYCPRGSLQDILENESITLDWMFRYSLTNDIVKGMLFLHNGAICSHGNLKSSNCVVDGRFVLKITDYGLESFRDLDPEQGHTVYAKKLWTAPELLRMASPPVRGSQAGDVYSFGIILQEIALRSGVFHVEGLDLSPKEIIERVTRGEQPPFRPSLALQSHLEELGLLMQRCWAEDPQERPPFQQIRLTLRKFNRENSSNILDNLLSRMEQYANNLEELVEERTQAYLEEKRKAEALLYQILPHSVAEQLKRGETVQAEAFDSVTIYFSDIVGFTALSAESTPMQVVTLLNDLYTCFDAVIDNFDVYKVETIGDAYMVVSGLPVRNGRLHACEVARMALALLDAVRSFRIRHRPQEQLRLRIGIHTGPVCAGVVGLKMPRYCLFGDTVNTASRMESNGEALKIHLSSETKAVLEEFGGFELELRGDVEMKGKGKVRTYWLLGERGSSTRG
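HEK293 cells stably expressing human Npr1 and cGMP GloSensor pGS-40F, loaded 2 h with 2% GloSensor reagent, given compound 30 min at room temperature. Luminescence read before and 20 min after 0.1 nM hNppA.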
FLuc SDR -ATP: stabilizes firefly luciferase without ATP | Potency, µM (titrated, usually from 32.7 µM), without a hit: at the top dose activation (signal gain), actives largely listed as activators | Purified FLuc-C-HiBiT, Nano-Glo HiBiT luminescence, no ATP | shares compounds with FLuc inh-1 | 1,300 tested, 7.8% active; further: nearly all actives have a fitted effect of over 55% in size
FLuc SDR ATP: firefly luciferase binding stabilization, ATP added; 1,300 tested, 8.7% active; purified FLuc-C-HiBiT + ATP, HiBiT complementation luminescence; Potency, µM (titrated, usually from 32.7 µM), without a hit: at the top dose activation (gain of signal), most hits filed as activators; shares compounds with FLuc inh-1;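 further: signal reports ligand binding via conformational change of the enzyme rather than luciferase catalysis; % of control where 0% means no effect; nearly all actives have a fitted effect of over 55% in size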
FLuc inh-2: inhibitors of firefly luciferase enzymatic activity; shares compounds with FLuc inh-1; purified FLuc-C-HiBiT enzyme, luciferin luminescence; Potency, µM (top dose mostly 32.7 µM), for the others: top-dose activity change, negative = inhibition, most hits filed as inhibitors; 1,300 tested, 42% active; AID 1963320; further: on the % scale 0 is the no-effect control and ±100 the full control effect; nearly all actives have a fitted effect of over 70% in size
Numbers without * were called inactive; i = inactive; ? = inconclusive; · = not tested or not shown; [ ] = dose if it differs, or a comment. Unless noted, the call rests on the fitted dose curve; in most records, active means well fitted curve in the direction sought with a large enough effect; inconclusive means small, poorly fitted or top-dose-only effect, or another doubt; inactive means no such curve, though single readings can be large; an effect the other way counts as inactive or inconclusive. Potency means the concentration at half of the fitted maximal effect.

SMILES | FLuc inh-1 | GPT2 inh | NIH3T3 tox | HEK293 tox | hNpr1 antagonist | FLuc SDR -ATP | FLuc SDR ATP | FLuc inh-2
O=C(NCC1CCCO1)c1ccnc(-c2nnc3ccc(Nc4ccccc4)nn23)c1 (configuration not stated) | i | -18.9%[88.5 µM] | ? | ? | 1.4%[70.6 µM] | · | · | ·
CC(C)(C)C(=O)NC1CCN(Cc2cccc(-c3cccs3)c2)CC1 | · | -6.7%[88.5 µM] | ? | ? | · | · | · | ·
O=C(COc1ccccc1[N+](=O)[O-])Nc1ccc(-c2nc3ccccc3s2)cc1 | · | · | · | · | · | 15.2% | 9.8% | -6.4%
CN(CCc1ccccn1)c1ccc(-c2nc(COc3ccccc3)no2)cn1 | 8.91µM* | ? | ? | 35.5µM* | ? | 12.8% | 14.8% | ?
Nc1nc2c(ncn2COCCO)c(=O)[nH]1 | · | ? | · | · | · | 17.7% | 13.9% | -0.8%
CN(Cc1ccc(-n2cccn2)cc1)CC1CCN(CCc2ccc(F)cc2)CC1 | i | -12.0% | ? | ? | -7.0% | · | · | ·
CCOc1ccccc1C(=O)Nc1cccc(-c2nc3ccccc3s2)c1 | · | · | · | · | · | 13.5% | 11.0% | ?
Cc1ccc(-c2cc3c(=O)n(CCNC(=O)c4nn(C)c5ccccc45)ccn3n2)c(C)c1 | 1.41µM* | -0.7% | ? | ? | -24.3% | ? | ? | 1.57µM*
Cc1ccccc1CC(=O)N1CCC2(CC1)NC(=O)N(c1ccccc1)N2 | i | -25.2% | ? | ? | 5.9% | · | · | ·
Clc1cccc(-n2ncc3c(N4CCCCC4)ncnc32)c1 | · | · | · | · | · | 6.24µM* | ? | 0.989µM*
Cc1ccc(-n2ncc3c(N(C)C)ncnc32)cc1Cl | · | · | · | · | · | ? | ? | 2.21µM*
COCC(=O)Nc1nc2c(s1)C[C@]1(C)CC[C@@H]3[C@H](OC(=O)[C@H]3C)[C@H]1[C@@H]2C | 0.631µM* | -10.9%[88.5 µM] | -20.8%[138 µM] | ? | 5.62µM* | 6.4µM* | 4.53µM* | 1.61µM*
CC(C)NC(=O)NC1CCN(c2ccc3nnc(C4CC4)n3n2)C1 (configuration not stated) | · | · | i | i | · | · | · | ·
Cc1ccc(-c2cc3c(=O)n(CCNC(=O)c4ccc(N(C)C)cc4)ccn3n2)c(C)c1 | 2.51µM* | i | -16.5% | ? | -17.7% | 19.8% | 14.0% | ?
CC(C)(O)CCc1cccc(C(=O)N2CCC(Nc3ncccn3)CC2)c1 | i | 0.1% | -27.4% | ? | -7.7% | · | · | ·
CC(=O)NC1CCCc2c1[nH]c1ccc(Cl)cc21 (configuration not stated) | i | -13.0% | ? | ? | -1.0% | · | · | ·
OC[C@@H]1CNC[C@H]1C1CCN(Cc2ccc(Br)cc2F)CC1 | i | -13.3% | ? | ? | -7.6% | · | · | ·
CC1=C[C@@H]2[C@H]3[C@@H]4O[C@@](C)(CC[C@H]4O)[C@H]3CC(=O)[C@]23C(=O)N[C@@H](CC(C)C)[C@@H]3[C@@H]1C | · | -1.9%[27.3 µM] | · | · | · | · | · | ·
Cc1ccc2nc(-c3ccc(NC(=O)COc4ccccc4C(C)(C)C)cc3)sc2c1 | · | · | · | · | · | 19.1% | 11.7% | ?
Cc1ccccc1CN1CC[C@H](c2nc3ccc(F)cc3[nH]2)C1 | 14.1µM* | 2.5%[88.5 µM] | ? | 35.5µM* | ? | 11.6%[49.3 µM] | 9.7%[49.3 µM] | ?
Cn1c(C(=O)N2CCn3nc(Cc4ccccc4)cc3C2)cc2ccccc21 | i | 2.8% | ? | ? | -21.7% | · | · | ·

Assay outcomes as filed in PubChem BioAssay.
